Laboratory results: PubChem BioAssay (Tox21)
Inconclusive results are not listed. Entries that show only a call come without a potency. Calls of active or inactive are those of the source. The call rests on the fitted dose curve; in most records, active means well fitted activation curve with a large enough effect in the repeat runs; inconclusive means weak or mixed curves; inactive means flat fitted curve, though single readings scatter.

Test: A CellTox Green Cytotoxicity Assay to monitor cytotoxicity in HepG2 cells - 24 hour (AID 1224878); further: nearly all actives have a fitted effect of over 45% in size
Conditions: CellTox Green fluorescence; series mostly up to 76.8 µM
From the text: National Center for Advancing Translational Sciences [NCATS]
NIH Chemical Genomics Center [NCGC]
U.S. Environmental Protection Agency [EPA]
National Institutes of Environmental Health Sciences [NIEHS]
National Toxicology Program [NTP]
Cell-based models are critical for drug discovery. Determining the natural cytotoxic effects resulting from test compounds is an essential research activity. A CellTox Green Cytotoxicity Assay to monitor cytotoxicity in real time of continues cell culture during 40 hours of the compound treatment was used to screen Tox21 10K library compounds in HepG2 cells. CellTox Green Cytotoxicity Assay is a nonlytic, homogeneous, biofluorescent method to measure cytotoxicity in cell culture after experimental manipulation. The assay system uses a proprietary asymmetric cyanine dye that is excluded from viable cells but preferentially stains the dead cell's DNA. […] Viable cells produce no appreciable increases in fluorescence. Therefore, the fluorescence signal produced by the binding interaction with dead cell DNA is proportional to cytotoxicity.
The mixture of HepG2 cell suspension and reagents were dispensed at 600cells/6 ul/well in 1536-well tissue culture treated black solid bottom plates using a Multidrop dispenser. After the assay plates were incubated at a 37 C/5% CO2 incubator for 5 hours, 23 nL of compounds dissolved in DMSO, positive and negative controls was transferred to the assay plate by a pintool work station. The plates were incubated at 37 C for 40 hours. The fluorescence intensity were measured at 0h, 8h, 16h, 24h, 32h and 40h time points using ViewLux plate reader during compound treatment.

Row | Structure (SMILES) | Potency
1 | C=CC(O)CCCCC (stereo not given) | inactive
2 | CCCCCCCCNC | inactive
3 | CC(C(=O)O)c1ccc2c(c1)Cc1cccnc1O2 (stereo not given) | inactive
4 | O=C(O)c1ccccc1[N+](=O)[O-] | inactive
5 | Cc1nc(C)c(C)nc1C | inactive
6 | CC(COc1ccccc1)NC(C)C(O)c1ccc(O)cc1 (stereo not given) | inactive
7 | O=C(O)c1ccc(O)c(O)c1 | inactive
8 | CC(CC(C#N)(c1ccccc1)C(C)C)N(C)C (stereo not given) | inactive
9 | COc1ccc(C(=O)Nc2ccccc2)cc1[N+](=O)[O-] | inactive
10 | O=C1CCCN1CCO | inactive
11 | CC1=C(C)C(=O)C(C(CCCCCC(=O)O)c2ccccc2)=C(C)C1=O (stereo not given) | inactive
12 | CC(O)CN (stereo not given) | inactive
13 | CCC1=C(C)CN(C(=O)NCCc2ccc(S(=O)(=O)NC(=O)NC3CCC(C)CC3)cc2)C1=O (stereo not given) | inactive
14 | CCc1ccc2c(c1)C(=O)c1ccccc1C2=O | inactive
15 | Cc1ccc(S(=O)(=O)NC(=O)NC2CCCC2)cc1 | inactive
16 | O=C(O)c1cccc(C(=O)O)c1C(=O)O | inactive
17 | C(/C=C/C=C/Nc1ccccc1)=Nc1ccccc1 | inactive
18 | Cc1c(Cl)cccc1[N+](=O)[O-] | inactive
19 | C=CC(=O)NC(C)(C)C | inactive
20 | CCC(C)CCCC(C)(C)O (stereo not given) | inactive

Row | Structure (SMILES) | Potency
21 | COC(=O)c1cc(Cl)ccc1[N+](=O)[O-] | inactive
22 | C/C=C1\[C@H]2C=C(C)C[C@]1(N)c1ccc(=O)[nH]c1C2 | inactive
23 | CC1(C)CC(=O)CC(C)(C)N1 | inactive
24 | CC1(C)[C@@H]2CC[C@]3(C2)[C@@H]1C(=O)CCC3(C)C | inactive
25 | CCCCCCCCCCCCSC#N | inactive
26 | O=C(Nc1ccccc1)c1cc([N+](=O)[O-])ccc1Cl | inactive
27 | Clc1cccc(C(c2ccc3nc[nH]c3c2)n2ccnc2)c1 (stereo not given) | inactive
28 | CCC[Si](OC)(OC)OC | inactive
29 | O=C(OC1C[C@H]2CC[C@@H](C1)[N+]21CCCC1)C(O)(c1ccccc1)c1ccccc1 (stereo not given in full) | inactive
30 | COc1cc(CNC(=O)CCCC/C=C/C(C)C)ccc1O | inactive
31 | Cc1cc(SC2=C(O)C[C@@](CCc3ccc(N)cc3)(C(C)C)OC2=O)c(C(C)(C)C)cc1CO | inactive
32 | CCCCCCOC(=O)c1ccccc1 | inactive
33 | O=C(O)c1c2ccccc2cc2ccccc12 | inactive
34 | FC1(F)C(F)(F)C(F)(F)C2(F)C(F)(C1(F)F)C(F)(F)C(F)(F)C1(F)C(F)(F)C(F)(F)C(F)(F)C(F)(F)C12F (stereo not given) | inactive
35 | O=C(O)c1ccccc1-n1cc(C(=O)O)c(=O)c2cc(Nc3c(F)cc(F)cc3Cl)c(Cl)cc21 | inactive
36 | CCOC(C)OCC | inactive
37 | N#CCCCC(C#N)CCC#N (stereo not given) | inactive
38 | CC(C)=CCCC(C)C=O (stereo not given) | inactive
39 | C1=COCCC1 | inactive
40 | Clc1cc(Cl)c2c(c1)N=C1CCCCCN1C2 | inactive
